In PubChem BioAssay AID1022 (Emory University Molecular Libraries Screening Center, 2008) one finds inhibition data, which are given here for 20 compounds.

Out of some 220,000 compounds screened, about 3,300 (1.5%) were called active. Only a selection was taken, and actives are over-represented in it overall. Unmarked numbers belong to inactive results.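 Rule for the calls: active = compounds that cut the protein-peptide binding signal by more than 50% relative to plate controls in a single-dose test; inactive = the rest.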

In the assay the target is Induced myeloid leukemia cell differentiation protein Mcl-1 (Homo sapiens) (UniProt Q07820). The experiment in a line: disruptors of Mcl-1 and Noxa BH3 peptide – biochemical, TR-FRET, 1536-well, primary screen (AID 1022).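 Note: His-tagged Mcl-1 with rhodamine Noxa BH3 peptide and terbium anti-His antibody; 0% = Mcl-1 plus Noxa peptide wells and 100% = peptide-only wells.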 To be noted: TR-FRET Mcl-1/Noxa peptide binding, 2 h; at 21.7 µM; stronger effect = higher value. In general terms: In TR-FRET formats the signal depends on donor and acceptor labels being close together.
Sequence of Induced myeloid leukemia cell differentiation protein Mcl-1 (Homo sapiens) (Q07820 whole entry, looked up): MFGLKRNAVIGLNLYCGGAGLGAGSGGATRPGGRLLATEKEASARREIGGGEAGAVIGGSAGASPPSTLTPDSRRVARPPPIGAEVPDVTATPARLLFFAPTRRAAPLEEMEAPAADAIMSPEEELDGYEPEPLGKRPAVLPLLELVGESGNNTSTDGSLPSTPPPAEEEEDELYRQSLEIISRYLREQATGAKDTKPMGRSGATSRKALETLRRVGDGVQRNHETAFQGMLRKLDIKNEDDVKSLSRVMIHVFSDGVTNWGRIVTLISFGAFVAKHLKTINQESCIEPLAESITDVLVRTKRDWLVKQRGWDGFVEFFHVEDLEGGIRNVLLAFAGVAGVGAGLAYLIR
For `O=C1NC(=O)N(c2ccccc2)C(=O)/C1=C/c1ccc([N+](=O)[O-])s1`, the inhibition (usually the change of the read-out against control, counted positive when it falls) was 45.5%.
Regarding `CN(C)CC1CCCCC1=O` (stereo not given), the inhibition was 21.8%.
Take `COc1cccc(N2C(=O)NC(=O)/C(=C\c3ccc([N+](=O)[O-])s3)C2=O)c1`: the inhibition is 59.7% (active).
Take `O=C(O)CCn1cc(C=C2C(=O)NC(=S)NC2=O)c(-c2cccc(Br)c2)n1`: the inhibition is 93.9% (active).
As for `Cc1cc(/C=C2/C(=O)NC(=O)N(Cc3ccco3)C2=O)c(C)n1-c1ccc(C(=O)O)cc1`, the figure is 27.4%; as for `O=C1NC(=O)N(CCc2ccc(F)cc2)C(=O)/C1=C/C=C/c1ccccc1`, 6.31%; as for `O=C1NC(=O)N(Cc2ccco2)C(=O)/C1=C\c1cccn1CCOc1ccccc1`, 3.37%.
For `CNC(=O)O/N=C(\N)Cc1csc2ccccc12`, the inhibition is -19.1%.
For `c1cc2c(cc1[C@H]1OC[C@H]3[C@@H]1CO[C@@H]3c1ccc3c(c1)OCO3)OCO2`, the inhibition was 1.72%.
For `COc1cccc(CN2CCCC(C(=O)c3ccccc3SC)C2)c1O` (stereo not given), the inhibition was 16.2%.
Turning to `CSc1ccc(C(=O)C2CCCN(Cc3ccn[nH]3)C2)cc1` (stereo not given), the inhibition is 16.2%.
For `Cc1ccc(-n2c(O)c(C=NCC3CCCO3)c(=O)[nH]c2=O)c(C)c1` (stereo not given), the inhibition was -16.8%.
As for `O=c1[nH]c(=O)n(CCc2ccccc2)c(O)c1/C=N/N1CCOCC1`, the inhibition was 6.09%.
With `CCCCC(=O)N/N=C/c1c(O)n(-c2ccccc2)c(=O)[nH]c1=O`, the inhibition is -147%.
`CCCCCCCCCCCCn1ccc(=N)cc1`: the inhibition is 2.41%.
With `Cc1c(C(=O)O)cccc1-n1c(C)cc(/C=C2\C(=O)NC(=O)N(c3ccc4c(c3)OCO4)C2=O)c1C`, the inhibition is 14.7%.
Turning to `O=C1NC(=O)N(Cc2ccco2)C(=O)/C1=C\c1ccc(-c2ccc(F)cc2)o1`, the inhibition is 69.5% (active).
Regarding `O=C1NC(=O)N(c2ccc(F)cc2)C(=O)/C1=C/c1ccc2c(c1)CCCN2Cc1ccccc1`, the inhibition is 67.7% (active).
On to `Cc1cccc(N2C(=O)NC(=O)/C(=C\c3cnn(-c4ccccc4)c3)C2=O)c1`, for which the inhibition was 29.4%.
Turning to `CCOc1cccc(=NC2CCCCC2)c2c(C)[nH]c(C)c12`, the inhibition was 23.3%.
